The record followed here is PubChem BioAssay.

Assay [1] is described as follows: compounds binding Alexa647 anti-His antibody – biochemical, small-molecule microarray, 635 nm fluorescence, artefact control for SMM control protein annotation, primary screen (AID 1128).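 Also: score merges feature fluorescence with signal-to-noise for each printed compound spot.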 The note with it: higher = more signal.
Assay [2] relates to Human papillomavirus type 1a E7 protein (residues 1-88). Kind of assay: HPV1a E7 small-molecule binders, primary screen, biochemical, small-molecule microarray, residues 1-88, 635 nm (AID 1129). The note with it: small-molecule microarray binding, fluorescence 635 nm; higher = more signal.
Assay [3] has as its target Focal adhesion kinase 1 (Homo sapiens) (UniProt Q05397). As to the kind of experiment: PTK2 protein binding on printed compound slides – biochemical, small-molecule microarray, 635/667 nm fluorescence, BSA, DTT, primary screen (AID 1130).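 Also: composite of spot emission at 667 nm and signal to noise over triplicate slides.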 The note with it: 635 nm fluorescence, higher = more signal.
For assay [4], the system named is Fibrinogen (Alexa647-labelled). Kind of assay: Alexa647-fibrinogen binding to printed small molecules – biochemical, small-molecule microarray, 635/667 nm fluorescence, artefact control for SMM control-protein annotation, profiling panel (AID 1131).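 Also: z-score merges 667 nm fluorescence with per-spot signal-to-noise over triplicate slides.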 The note with it: fibrinogen-A647 binding fluorescence, higher = more signal.
In assay [5] the target is Follistatin (Homo sapiens) (UniProt P19883). Kind of assay: FST protein binding to printed compounds – biochemical, small-molecule microarray, 635/667 nm fluorescence, primary screen (AID 1132). The note with it: 635 nm fluorescence, higher = more signal.
For assay [6], the target named is Fibroblast growth factor 2 (Homo sapiens) (UniProt P09038). Kind of assay: basic fibroblast growth factor binding to printed compounds – biochemical, small-molecule microarray, 635/667 nm fluorescence, primary screen (AID 1133). Conditions: FGF2, fluorescence 635/667, higher = more signal.
A short description of assay [7]: JC-1 mitochondrial potential readout, lung cancer cells – cell-based, A549, JC-1 fluorescence, basal, 24 h, 100 nL, profiling panel (AID 1138).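 Also: A549 lung adenocarcinoma cells under basal conditions with no added stimulus; test concentration not given here.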 The note with it: higher = more signal.
The test system of assay [8] is Lefty1. As to the kind of experiment: Lefty1 protein binding to printed compounds – biochemical, small-molecule microarray, 635/667 nm fluorescence, primary screen (AID 1139). The note with it: fluorescence 635/667, higher = more signal.
For assay [9], the system named is wheat germ agglutinin (Triticum aestivum), Alexa647-labelled. Kind of assay: Alexa647-WGA lectin binding to printed small molecules – biochemical, small-molecule microarray, 635/667 nm fluorescence, artefact control for SMM control-protein annotation, profiling panel (AID 1140).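 Also: score merges 667 nm feature emission with signal to noise over triplicate slides.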 The note with it: WGA-A647 binding, 635 nm fluorescence, higher = more signal.
Assay [10] addresses Luciferin 4-monooxygenase (Photinus pyralis) (UniProt P08659). Kind of assay: inhibition of purified Photinus pyralis luciferase – biochemical, luminescence, purified enzyme, 2006 set, primary screen (AID 1141).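 Also: cell-free assay with purified firefly luciferase at 100 ng per well in PBS; test concentration not given here.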 The note with it: purified firefly luciferase, SteadyGlo luminescence, 30 min; higher = more signal, called active from +8 up or from −8 down.
Assay [11] deals with Wnt5a (protein binding on small-molecule microarray). As to the kind of experiment: small molecules binding Wnt5a protein – biophysical, small-molecule microarray, 635/667 nm fluorescence, primary screen (AID 1142).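 Also: fluorescence read at 667 nm with signal to noise per printed feature.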 Conditions: 635 nm fluorescence, higher = more signal.
The nature of assay [12]: ATP-based viability of Huh7 replicon cells – cell-based, CellTiter-Glo luminescence, basal, 48 h, cytotoxicity control for HCV replication inhibitor project, primary screen (AID 1143).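 Also: Huh7 hepatoma cells carrying a hepatitis C replication reporter with no stimulus; test concentration not given here.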 The note with it: higher = more signal, called active from +8 up or from −8 down.
A short description of assay [13]: Pseudomonas biofilm growth suppression – PAO1 strain, BacTiter-Glo luminescence, LB-PBS, primary screen (AID 1144). Conditions: P. aeruginosa PAO1 biofilm, 12 h, higher = more signal.
Assay [14] is described as follows: basal CRE-LacZ reporter activity in PC12 – cell-based, unstimulated, primary screen (AID 1145). The note with it: no forskolin, luminescence, 4.5 h, higher = more signal, called active from +8 up or from −8 down.
Assay [15] is described as follows: forskolin-driven CRE-LacZ activity in PC12 – cell-based, CRE-LacZ reporter, forskolin-stimulated, primary screen (AID 1146).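 Also: PC12 cells with 6xCRE LacZ reporter stimulated by forskolin 10 µM; beta-galactosidase reporter signal reflecting CREB driven transcription.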 The note with it: luminescence, 4.5 h, higher = more signal, called active from +8 up or from −8 down.
Assay [16] concerns the target Streptavidin (Streptomyces avidinii) (UniProt P22629). Kind of assay: compounds binding control protein streptavidin – biophysical, small-molecule microarray, 635/667 nm fluorescence, artefact control for SMM compound annotation, primary screen (AID 1147).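 Also: signal reflects streptavidin binding to arrayed compounds as a control protein.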 Conditions: higher = more signal.
Assay [17] is described as follows: probe aInhba binding on compound microarray – biochemical, small-molecule microarray, 635/667 nm fluorescence, primary screen (AID 1148).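 Also: score merges 667nm spot fluorescence with signal-to-noise for antibody binding to printed compounds.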 The note with it: higher = more signal.
The target of assay [18] is Torsin-1A (Homo sapiens) (UniProt O14656). As to the kind of experiment: TOR1A wild-type binding on microarray – cell lysate, small-molecule microarray, lysate, 635/667 nm, primary screen (AID 1149). Conditions: COS7 hTOR1A-WT lysate, 635 nm fluorescence, higher = more signal.
Assay [19] shares this target. As to the kind of experiment: torsin A mutant lysate binding on microarrays – cell lysate, small-molecule microarray, COS7 lysate, 635/667 nm fluorescence, primary screen (AID 1150).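 Also: score pools 667 nm emission and signal to noise measuring lysate protein binding.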 Conditions: COS7 hTOR1A mutant lysate, 635 nm fluorescence, higher = more signal.
Assay [20] relates to Sonic hedgehog protein (Shh). Kind of assay: Sonic hedgehog microarray binding compounds – biochemical, small-molecule microarray, 635/667 nm fluorescence, primary screen (AID 1151).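 Also: Shh protein binding to compounds spotted on small-molecule microarray slides; score combines spot fluorescence intensity with signal-to-noise across triplicate slides.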 Conditions: 635 nm fluorescence, higher = more signal.

Calls of active or inactive are those of the source. Unless noted, no rule for the calls is given here.

Luciferin 4-monooxygenase (Photinus pyralis), sequence (P08659 whole entry, looked up): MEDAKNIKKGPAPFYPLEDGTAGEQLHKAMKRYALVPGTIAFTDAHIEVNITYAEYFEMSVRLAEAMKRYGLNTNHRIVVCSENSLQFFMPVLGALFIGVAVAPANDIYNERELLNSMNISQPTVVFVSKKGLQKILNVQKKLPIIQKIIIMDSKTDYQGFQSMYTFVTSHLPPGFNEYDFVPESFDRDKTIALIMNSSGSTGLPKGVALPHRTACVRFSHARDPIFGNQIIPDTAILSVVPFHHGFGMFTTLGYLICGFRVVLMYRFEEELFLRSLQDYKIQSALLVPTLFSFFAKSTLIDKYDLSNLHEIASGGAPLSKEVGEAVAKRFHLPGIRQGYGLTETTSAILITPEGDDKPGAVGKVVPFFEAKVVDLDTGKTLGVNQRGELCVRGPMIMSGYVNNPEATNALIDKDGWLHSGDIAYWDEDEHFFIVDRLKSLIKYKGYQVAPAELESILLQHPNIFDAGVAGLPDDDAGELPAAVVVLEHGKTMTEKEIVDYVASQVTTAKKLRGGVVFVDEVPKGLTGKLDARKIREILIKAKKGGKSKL
Follistatin (Homo sapiens), sequence (P19883 whole entry, looked up): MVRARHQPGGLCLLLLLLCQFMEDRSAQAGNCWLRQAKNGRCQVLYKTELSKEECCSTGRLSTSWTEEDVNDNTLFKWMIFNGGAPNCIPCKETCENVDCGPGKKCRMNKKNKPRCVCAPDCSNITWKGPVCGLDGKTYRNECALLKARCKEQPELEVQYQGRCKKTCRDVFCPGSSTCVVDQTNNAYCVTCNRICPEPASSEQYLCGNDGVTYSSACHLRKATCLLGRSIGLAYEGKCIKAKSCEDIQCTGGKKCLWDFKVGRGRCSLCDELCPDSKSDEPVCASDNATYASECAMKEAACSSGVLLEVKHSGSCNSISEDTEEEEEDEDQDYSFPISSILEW
Focal adhesion kinase 1 (Homo sapiens), sequence (Q05397 whole entry, looked up): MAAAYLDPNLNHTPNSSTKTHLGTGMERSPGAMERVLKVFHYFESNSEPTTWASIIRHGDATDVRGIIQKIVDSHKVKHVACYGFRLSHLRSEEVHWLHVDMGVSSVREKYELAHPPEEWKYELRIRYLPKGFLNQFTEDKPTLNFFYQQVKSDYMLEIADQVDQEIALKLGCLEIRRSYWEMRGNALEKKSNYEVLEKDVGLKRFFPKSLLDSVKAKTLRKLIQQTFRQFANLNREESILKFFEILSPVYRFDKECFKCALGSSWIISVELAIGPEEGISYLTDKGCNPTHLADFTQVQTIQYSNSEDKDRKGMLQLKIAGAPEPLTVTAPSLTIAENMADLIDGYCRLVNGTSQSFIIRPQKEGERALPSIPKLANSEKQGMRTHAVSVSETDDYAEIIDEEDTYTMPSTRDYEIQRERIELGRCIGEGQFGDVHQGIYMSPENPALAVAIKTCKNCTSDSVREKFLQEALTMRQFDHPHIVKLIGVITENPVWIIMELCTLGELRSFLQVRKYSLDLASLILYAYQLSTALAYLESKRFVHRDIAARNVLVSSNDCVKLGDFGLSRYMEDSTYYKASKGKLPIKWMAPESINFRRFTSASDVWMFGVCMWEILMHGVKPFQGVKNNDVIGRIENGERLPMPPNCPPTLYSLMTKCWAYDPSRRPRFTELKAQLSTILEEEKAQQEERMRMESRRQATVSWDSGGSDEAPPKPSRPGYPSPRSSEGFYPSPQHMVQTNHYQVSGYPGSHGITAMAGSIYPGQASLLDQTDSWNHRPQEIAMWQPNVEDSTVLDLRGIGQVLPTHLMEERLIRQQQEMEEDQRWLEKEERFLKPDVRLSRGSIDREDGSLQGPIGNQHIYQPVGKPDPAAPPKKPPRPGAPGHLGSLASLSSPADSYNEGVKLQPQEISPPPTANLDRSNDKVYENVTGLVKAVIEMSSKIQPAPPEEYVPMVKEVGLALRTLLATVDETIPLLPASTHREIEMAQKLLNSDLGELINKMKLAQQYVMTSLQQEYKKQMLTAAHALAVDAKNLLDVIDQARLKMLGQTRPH
Streptavidin (Streptomyces avidinii), sequence (P22629 whole entry, looked up): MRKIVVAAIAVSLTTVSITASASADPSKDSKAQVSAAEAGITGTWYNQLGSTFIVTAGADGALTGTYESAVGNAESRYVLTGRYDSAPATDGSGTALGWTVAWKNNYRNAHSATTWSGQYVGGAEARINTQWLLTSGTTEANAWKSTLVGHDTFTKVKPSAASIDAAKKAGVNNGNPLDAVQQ
Fibroblast growth factor 2 (Homo sapiens), sequence (P09038 whole entry, looked up): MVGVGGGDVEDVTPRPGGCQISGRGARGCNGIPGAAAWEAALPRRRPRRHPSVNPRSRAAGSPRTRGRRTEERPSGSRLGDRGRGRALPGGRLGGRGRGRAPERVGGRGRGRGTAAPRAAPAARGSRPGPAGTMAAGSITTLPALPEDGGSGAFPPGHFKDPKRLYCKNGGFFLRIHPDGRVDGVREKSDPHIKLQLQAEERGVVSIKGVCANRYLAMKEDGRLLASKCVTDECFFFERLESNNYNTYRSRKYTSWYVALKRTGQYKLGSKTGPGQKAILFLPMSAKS
Torsin-1A (Homo sapiens), sequence (O14656 whole entry, looked up): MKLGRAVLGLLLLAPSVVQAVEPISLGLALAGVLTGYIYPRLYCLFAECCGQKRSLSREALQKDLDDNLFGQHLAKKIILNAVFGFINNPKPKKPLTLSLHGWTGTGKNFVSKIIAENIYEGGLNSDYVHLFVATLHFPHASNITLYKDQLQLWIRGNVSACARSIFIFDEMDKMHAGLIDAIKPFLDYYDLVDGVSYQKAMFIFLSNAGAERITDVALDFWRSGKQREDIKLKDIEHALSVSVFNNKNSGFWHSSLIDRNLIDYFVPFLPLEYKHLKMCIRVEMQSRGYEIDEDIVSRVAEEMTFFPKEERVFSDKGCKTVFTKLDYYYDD

As to `Cc1ccc(S[C@]2(C(=O)NCC(C)C)CC(=O)N(Cc3ccccc3Cl)[C@@H]2c2ccc(CO)cc2I)cc1`, the composite z-score in assay [1] was 0.231; in assay [2], 0.132; in [3], -0.47; in assay [4], 0.137; in [5], -0.142; in assay [6], -0.131. Further, the composite z-score in assay [8] was -0.7; in [9] it was 0.231; in [11] it was -0.296; in assay [16], -0.942; in [17], -0.176; in assay [18], -0.276. The composite z-score in assay [19] was -0.682; in [20] it was 0.196. Moreover, the z-score is -0.204 in assay [7]; 0.272 (inactive) in assay [10]; -0.521 (inactive) in [12]; -0.505 (inactive) in assay [13]; -0.904 (inactive) in [14]; 0.442 (inactive) in [15].

Regarding `O=C(NC1CC1)[C@@H]1c2ccccc2C(=O)N(Cc2ccccc2)[C@H]1c1ccc(CO)cc1`, the composite z-score is 0.522 in assay [1]; 0.802 in [2]; -0.747 in [3]; 0.497 in assay [4]; 0.665 in [5]; 0.483 in assay [6]. In addition, the composite z-score is 0.626 in assay [8]; 0.905 in assay [9]; 0.336 in assay [11]; -0.928 in assay [16]; 0.0111 in [17]; -0.892 in assay [18]. Besides, the composite z-score in [19] is -0.665; in assay [20], 0.443. Besides, the z-score in [7] was 2.09; in assay [10] it was 0.017 (inactive); in assay [12], -0.878 (inactive); in assay [13], -0.55 (inactive); in assay [14], -0.825 (inactive); in assay [15], -1.22 (inactive).

On to `C[C@]1(C(=O)O)c2ccccc2C(=O)N(Cc2ccccc2)[C@H]1c1ccc(CO)cc1`, for which the composite z-score was -1.17 in [1]; -2.07 in assay [2]; 0.343 in [3]; -2.48 in assay [4]; -0.828 in assay [5]; -1.33 in assay [6]. In addition, the composite z-score in assay [8] is -2.05; in [9] it was -1.37; in assay [11], -0.326; in [16], -0.867; in assay [17] it was -0.176; in assay [18] it was -1.06. Further, the composite z-score in [19] was -0.224; in assay [20], -1.98. In addition, the z-score in assay [7] was 0.686; in assay [10], -0.84 (inactive); in assay [12], -1.25 (inactive); in assay [13], 0.461 (inactive); in assay [14] it was 0.001 (inactive); in assay [15], -0.301 (inactive).

On to `COCC(=C=CC[C@H](O)c1cccc(OCCO)c1)C[C@H](O)c1ccccn1`, for which the composite z-score in assay [1] was 0.344; in assay [2], 0.273; in [3] it was -0.296; in [4], 0.521; in [5], 1.37; in assay [6] it was 0.89. In addition, the composite z-score is 1.37 in assay [8]; 0.613 in [9]; 0.467 in assay [11]; -0.368 in assay [16]; 0.0497 in assay [17]; -0.733 in assay [18]. The figures for the composite z-score in assay [19] and in assay [20] were -0.526 and 1.59, respectively. Besides, the z-score is 1.07 in assay [7]; -0.266 (inactive) in assay [10]; -0.0843 (inactive) in assay [12]; -0.368 (inactive) in [13]; 1.34 (inactive) in [14]; -0.527 (inactive) in assay [15].

For `CCCc1cccc(=O)o1`, the composite z-score in assay [1] came to 0.439; in assay [2], 0.799; in assay [3], 0.106; in assay [4], 0.915; in [5] it was 0.793; in assay [6], 0.223. Moreover, the composite z-score in assay [8] is 0.614; in [9], 0.782; in [11], 0.0303; in [16] it was 0.216; in assay [17] it was -0.128; in assay [18], 1.08. For the same molecule, the composite z-score in assay [19] was 0.5; in assay [20], 0.542. Moreover, the z-score in assay [7] was 0.352; in assay [10] it was 2.08 (inactive); in [12], -1.62 (inactive); in [13], -0.848 (inactive); in assay [14], -0.574 (inactive); in assay [15], 0.646 (inactive).
